Several values for one entry are separate records, joined by “and”; a condition that tells them apart may be missing. Identical values can stand only once. Records with an inconclusive call do not appear. Where a call stands in place of a potency, no number is given. The source holds several records for some structures; these can differ, active in one and inactive in another. Activity calls are given as the source filed them. Calls follow the shape of the full dose curve.
test: qHTS assay to identify small molecule agonists of H2AX - cell viability counter screen (AID 1224847); details: CHO-K1 viability, CellTiter-Glo luminescence, 3 h; series mostly up to 154 µM; also: nearly all actives have a fitted effect of over 30% in size; as to activity change, negative = cytotoxicity: top concentration of the series differs between compounds
Source text: National Center for Advancing Translational Sciences [NCATS]
NIH Chemical Genomics Center [NCGC]
U.S. Environmental Protection Agency [EPA]
National Institutes of Environmental Health Sciences [NIEHS]
National Toxicology Program [NTP]
U.S. Food and Drug Administration [FDA]
HTRF phospho-H2AX (Ser139) assay (Cisbio Bioassays, US) enables the quantitative detection of the histone variant H2AX when phosphorylated on serine 139. When double-stranded DNA breaks, either by ionizing radiation or endogenous physiological processes, H2AX becomes phosphorylated at Ser139. This phospho-Ser139 serves as a sensitive biomarker for the detection of such breaks, localizing the site of DNA repair. So, HTRF phospho-H2AX Ser139 is a pertinent assay to study genome stability, the cell cycle, DNA repair, and it serves as a biomarker for cancer, and to understand aging. Wild type CHO-K1 cells were used to identify the inducers of Phospho-H2AX Ser 139 from the Tox21 compound collections. Also cytotoxicity of the Tox21 10K compound library against the CHO-K1 cell line was tested by measuring the cell viability using CellTiter-Glo assay (Promega, Madison, WI).
Tox21 Assay Protocol Summary:
The CHO-K1 cells suspended in culture medium containing 10% FBS were dispensed at 1000 cells/ 3 ul/well in 1536-well white wall/solid bottom plates (Greiner Bio-One North America, NC) using a Multidrop Combi (Thermo Fisher Scientific Inc., Waltham, MA). After the assay plates were incubated at 37C overnight, 23 nl of compounds at 15 concentrations (from 5-48 columns) or positive control (from 1 to 4 columns) were transferred to the assay plates using a Pintool station (Wako, San Diego, CA) into each well resulting in a final DMSO concentration of 0.76%. After 3hr incubation at 37C, 3 uL/well CellTiter-Glo luminescent cell viability reagent (Promega Corporation, Madison, WI) was added using a Flying Reagent Dispenser (FRD) (Aurora Discovery, CA). After incubation at room temperature for 30 min, the luminescence intensity was read using a ViewLux plate reader (PerkinElmer, Waltham, MA).
Potency is read from the fitted curve at half-maximal effect.

SMILES	Potency	activity change, negative = cytotoxicity
CCN(CC)c1ccc2c(C)cc(=O)oc2c1	inactive	–
CC(C)(C)c1ccc(O)c(C(C)(C)C)c1	89.4 µM (active)	–
NC(Cc1ccc(Cl)cc1)C(=O)O (stereo not given)	–	-0.321% [at 0.582 µM] (inactive)
O=C(OCc1ccccc1)c1ccc(O)cc1	inactive	–
NC12CC3CC(CC(C3)C1)C2	inactive	–
CCN1CCCC1CNC(=O)c1cc(S(=O)(=O)CC)c(N)cc1OC (stereo not given)	inactive	–
CC(C)(C)NC(=O)[C@@H]1CN(Cc2cccnc2)CCN1C[C@@H](O)C[C@@H](Cc1ccccc1)C(=O)N[C@H]1c2ccccc2C[C@H]1O	inactive	–
CC(N)=O	inactive	–
CCCN[C@H]1CCc2nc(N)sc2C1	inactive	–
CC(C)CCOC(=O)c1ccc(N(C)C)cc1	inactive	–
COc1ccc(COC(C)=O)cc1	inactive	–
c1ccc2cc3c(ccc4ccccc43)cc2c1	inactive	–
CCCCOCCOC(=O)c1ccccc1C(=O)OCCOCCCC	inactive	–
Cc1ccnc2c1NC(=O)c1cccnc1N2C1CC1	inactive	–
COC(=O)/C=C/c1ccccc1	inactive	–
Cc1ccc(S(=O)(=O)Oc2ccc(N=Nc3ccc(-c4ccc(N=Nc5c(O)ccc6cc(S(=O)(=O)O)cc(S(=O)(=O)O)c56)c(C)c4)cc3C)cc2)cc1	45.2 µM (active) and 29.3 µM (active)	–
OCCN1CCNCC1	inactive	–
CC(=O)OCCOCCOCCOC(C)=O	inactive	–
Nc1nc2ccccc2[nH]1	inactive	–
NCCO	inactive	–

SMILES	Potency	activity change, negative = cytotoxicity
N[C@@H]1CONC1=O	inactive	–
Nc1cc(S(=O)(=O)O)cc2cc(S(=O)(=O)O)cc(O)c12	inactive	–
O=C(O)c1cc(Cl)cc(Cl)c1	inactive	–
CCCCCCCCCCCCc1ccccc1O	55.9 µM (active) and 40.1 µM (active)	–
c1ccc2n[nH]nc2c1	inactive	–
Cc1cccc2n[nH]nc12	inactive	–
CC(=O)N[C@@H](CS)C(=O)O	inactive	–
COc1nc(C)nc(Cl)c1NC1=NCCN1	inactive	–
CC(C)(C)c1ccccc1	inactive	–
CC(=O)CC(=O)Nc1ccc2[nH]c(=O)[nH]c2c1	inactive	–
COc1ccc(CCN2CCC(Nc3nc4ccccc4n3Cc3ccc(F)cc3)CC2)cc1	32.6 µM (active)	–
BrC1CCC(Br)C(Br)CCC(Br)C(Br)CCC1Br (stereo not given)	79.7 µM (active) and 95.6 µM (active)	–
CCCCCCCCCCCC[N+](C)(C)C	113 µM (active) and inactive	–
CCn1cc(C(=O)O)c(=O)c2cc(F)c(N3CCNC(C)C3)c(F)c21 (stereo not given)	inactive	–
O=c1n(CC2CO2)c(=O)n(CC2CO2)c(=O)n1CC1CO1 (stereo not given)	inactive	–
CC(C)CCCCCCc1ccc(O)cc1	91.4 µM (active) and 56.6 µM (active)	–
Clc1ccc2c(c1)C(N1CCNCC1)=Nc1ccccc1O2	inactive	–
CNC1(C)C2CCC(C2)C1(C)C (stereo not given)	inactive	–
CCOc1ccccc1C(N)=O	inactive	–
Nc1cc(Cl)c(-c2cc(Cl)c(N)cc2Cl)cc1Cl	101 µM (active) and 113 µM (active)	–

Source: PubChem BioAssay (Tox21)
